Measured values as given in PubChem BioAssay AID2653 (National Center for Advancing Translational Sciences (NCATS), 2010).
Inconclusive results are not listed. Values without a mark were called inactive. Activity calls are given as the source filed them. Calls follow the shape of the dose curve; as a rule, active = well fitted curve in the direction sought with a large enough effect; inconclusive = small, poorly fitted or top-dose-only effect, or another doubt; inactive = no such curve, though single readings can be large or run the other way.

Assay: Secondary Assay for Activators of Human Pyruvate Kinase M2 isoform - Cell Titer Glo Cytotoxicity for Probe SAR; also: % of control where 0% means no effect
Conditions: HeLa viability, CellTiter-Glo ATP luminescence, 24 h; series mostly up to 58.2 µM; activity change, negative = cytotoxicity: at the top concentration
Experimental: NIH Chemical Genomics Center [NCGC]
Matthew G. Vander Heiden, M.D., Ph.D. [Harvard Medical School, 77 Avenue Louis Pasteur, Boston, MA 02115]
We have identified a series of activators of the M2 isoform of human pyruvate kinase. The assay described here examines the cytotoxicity of these compounds by measuring the total ATP content of Hela cells after 24 hrs of exposure to compound.
500 Hela cells/ 4ul in media (DMEM with high glucose, 10% FBS, 1x Pen Strep, 1x NEAA) were dispensed into a white solid 1536-microwell plate with a Thermo Multidrop. The plates were incubated at 37 degrees Celsius for 24 hours. The cells were then treated with compounds using the Kalypsys pin tool, delivering 23 nl of test compounds and the control doxorubicin. The plates were then incubated for an additional 24 hours at 37 degrees C after which 4 ul of Promega Cell-Titer Glo was dispensed using the Thermo Multidrop. The plates were incubated at room temperature for 10 min before reading luminescence on the Perkin Elmer ViewLux with images collected with 2x binning and a 5 sec exposure time.

Row | Compound | activity change, negative = cytotoxicity | outcome
1 | CN(C)c1cccc(S(=O)(=O)N2CCCN(S(=O)(=O)c3ccc4c(c3)OCCO4)CC2)c1 | -21.2% | –
2 | CN(C)c1cccc(S(=O)(=O)N2CCN(S(=O)(=O)c3ccc4c(c3)OCCO4)CC2)c1 | -1.98% | –
3 | Cc1ccc(NS(=O)(=O)c2cc3c(cc2F)NC(=O)CC3)cc1Cl | -30.8% | –
4 | Cc1cc(C)n2c(Nc3ccccc3)c(-c3ccc(C)o3)nc2n1 | -18% | –
5 | Cc1ccc2nc(-c3ccc(C)o3)c(Nc3ccc(F)cc3)n2c1 | -24% | –
6 | Cc1cc(NS(=O)(=O)c2ccc3c(c2)CCC(=O)N3)ccc1F | -7.09% | –
7 | N#Cc1cccc(NS(=O)(=O)c2ccc3c(c2)CCC(=O)N3)c1 | 6.98% | –
8 | Nc1cccc(S(=O)(=O)N2CCCN(S(=O)(=O)c3ccc4c(c3)OCCO4)CC2)c1 | -20.7% | –
9 | Cc1ccc(NS(=O)(=O)c2ccc3c(c2)CCO3)cc1C | 13.2% | –
10 | Cc1ccc(Nc2c(-c3ccc(C)s3)nc3cccc(C)n23)cc1 | -7.47% | –
11 | Cc1ccc(NS(=O)(=O)c2ccc3c(c2)oc(=O)n3C)cc1C | -9.4% | –
12 | CN=c1nc(-c2ccccc2)n(-c2ccccc2)s1 | -22.6% | –
13 | O=C1c2ccccc2C(=O)N1c1ccc2ncccc2c1 | -4.32% | –
14 | Cc1ccc(NS(=O)(=O)c2cc3c(cc2N2CCCCC2)NC(=O)CC3)cc1C | -17.1% | –
15 | O=C1CCc2cc([S+](=O)([O-])Nc3ccc(N[S+](=O)([O-])c4ccc5c(c4)CCC(=O)N5)cc3)ccc2N1 | -12.1% | –
16 | O=C1c2ccccc2C(=O)N1c1noc2ccccc12 | -26.9% | –
17 | Cc1ccc(-c2nc3cccc(C)n3c2Nc2ccc(F)cc2)o1 | -26% | –
18 | O=C1CCc2cc(S(=O)(=O)Nc3ccc4c(c3)OCCO4)ccc2N1 | -28.2% | –
19 | Cc1ccc(NS(=O)(=O)c2cc3c(cc2Cl)NC(=O)CO3)cc1C | -9.17% | –
20 | O=C1c2ccccc2C(=O)N1c1cccc2cnccc12 | -2.96% | –

Row | Compound | activity change, negative = cytotoxicity | outcome
21 | Fc1ccccc1-c1ccc(-c2nc3ccc(Cl)cn3c2Nc2ccc(Cl)cc2)o1 | 1.15% | –
22 | O=C1CCc2cc(S(=O)(=O)Nc3ccc(Cl)c(Cl)c3)c(F)cc2N1 | -16.9% | –
23 | O=S(=O)(c1ccc2c(c1)OCCO2)N1CCN(S(=O)(=O)c2c(F)cccc2F)CC1 | – | inactive
24 | Cc1ccc(C)c(OC2=NS(=O)(=O)c3ccccc32)c1 | -10.2% | –
25 | Cc1ccc(NS(=O)(=O)c2ccc3c(c2)CCCC(=O)N3)cc1C | -1.83% | –
26 | CNc1cccc(S(=O)(=O)N2CCCN(S(=O)(=O)c3ccc4c(c3)OCCO4)CC2)c1 | -19.6% | –
27 | O=C1c2ccccc2C(=O)N1C1CCCCC1 | -17.4% | –
28 | CNc1cc2c(cc1S(=O)(=O)Nc1ccc(C)c(C)c1)CCC(=O)N2 | -25.8% | –
29 | O=C1c2ccccc2C(=O)N1c1cccc(O)c1 | -3.73% | –
30 | Cc1ccc(NS(=O)(=O)c2ccc(N3CCCC3=O)cc2)cc1C | -23% | –
31 | O=C1CCc2cc(S(=O)(=O)Nc3ccccc3-c3ccccc3)ccc2N1 | -19.6% | –
32 | Cc1ccc(NS(=O)(=O)c2cc3c(cc2N2CCC2)NC(=O)CC3)cc1C | -23.9% | –
33 | Cc1ccc(NC(=O)c2ccc3c(c2)CCC(=O)N3)cc1C | -3.07% | –
34 | Cc1ccc2nc(-c3ccc(C)o3)c(Nc3ccc4c(c3)OCO4)n2c1 | -28.6% | –
35 | Cc1cc(N2C(=O)c3ccccc3C2=O)no1 | -24% | –
36 | CSc1cc2c(s1)c1cnn(Cc3cccc(O)c3)c(=O)c1n2C | 1.75% | –
37 | Cc1ccc(NS(=O)(=O)c2ccc3c(c2)CC(=O)N3C)cc1C | -16% | –
38 | O=C1CCc2cc(S(=O)(=O)Nc3cccnc3)ccc2N1 | -7.03% | –
39 | O=C1c2ccccc2C(=O)N1c1ccc(O)cc1 | -5.26% | –
40 | Cc1cccc(OC2=NS(=O)(=O)c3ccccc32)c1 | 2.84% | –
